# According to publication PMC9911399, “Two distinct binding modes provide the RNA-binding protein RbFox with extraordinary sequence specificity”:
# Residue numbers refer to the chain shown, from its start. The full ranking holds about 16,000 sequences; the median of “ka relative to ugcaugu” is about 0.0091, and the highest 2% start at about 0.032. What follows is part of a selection rich in the highest values, with near analogues and random picks from the rest.
# T1: RBFOX1 RRM (Homo sapiens, UniProt Q9NWB1 109-208)
# T1 sequence: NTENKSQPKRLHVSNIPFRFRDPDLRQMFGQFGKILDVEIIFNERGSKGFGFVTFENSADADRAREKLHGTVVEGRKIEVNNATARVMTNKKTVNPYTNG
# B1: AUAACCC (DNA:RNA)
# RNA: GGGAGACCGGAAUUCAGAUUGUCCAUAACCCUUAAAUCCCGUCGUAGCCACCA
# DNA 1: CAATCTGAATTCCGGTCTCCC
# DNA 2: TGGTGGCTACGACGGGATT
# B2: GGCGCUG (DNA:RNA)
# RNA: B1 RNA with A25G, U26G, A27C, A28G, C30U, C31G
# DNA 1: CAATCTGAATTCCGGTCTCCC
# DNA 2: TGGTGGCTACGACGGGATT
# B3: GGUGUCA (DNA:RNA)
# RNA: B1 RNA with A25G, U26G, A27U, A28G, C29U, C31A
# DNA 1: CAATCTGAATTCCGGTCTCCC
# DNA 2: TGGTGGCTACGACGGGATT
# B4: AAACCAG (DNA:RNA)
# RNA: B1 RNA with U26A, A28C, C30A, C31G
# DNA 1: CAATCTGAATTCCGGTCTCCC
# DNA 2: TGGTGGCTACGACGGGATT
# B5: AACUAGA (DNA:RNA)
# RNA: B1 RNA with U26A, A27C, A28U, C29A, C30G, C31A
# DNA 1: CAATCTGAATTCCGGTCTCCC
# DNA 2: TGGTGGCTACGACGGGATT
# B6: AUUUUUU (DNA:RNA)
# RNA: B1 RNA with A27U, A28U, C29U, C30U, C31U
# DNA 1: CAATCTGAATTCCGGTCTCCC
# DNA 2: TGGTGGCTACGACGGGATT
# B7: GGGAUUC (DNA:RNA)
# RNA: B1 RNA with A25G, U26G, A27G, C29U, C30U
# DNA 1: CAATCTGAATTCCGGTCTCCC
# DNA 2: TGGTGGCTACGACGGGATT
# B8: CGGAUUC (DNA:RNA)
# RNA: B1 RNA with A25C, U26G, A27G, C29U, C30U
# DNA 1: CAATCTGAATTCCGGTCTCCC
# DNA 2: TGGTGGCTACGACGGGATT
# B9: GGGAGUG (DNA:RNA)
# RNA: B1 RNA with A25G, U26G, A27G, C29G, C30U, C31G
# DNA 1: CAATCTGAATTCCGGTCTCCC
# DNA 2: TGGTGGCTACGACGGGATT
# B10: GGAGUGU (DNA:RNA)
# RNA: B1 RNA with A25G, U26G, A28G, C29U, C30G, C31U
# DNA 1: CAATCTGAATTCCGGTCTCCC
# DNA 2: TGGTGGCTACGACGGGATT
# B11: CGGAGUG (DNA:RNA)
# RNA: B1 RNA with A25C, U26G, A27G, C29G, C30U, C31G
# DNA 1: CAATCTGAATTCCGGTCTCCC
# DNA 2: TGGTGGCTACGACGGGATT
# B12: GGAAUUC (DNA:RNA)
# RNA: B1 RNA with A25G, U26G, C29U, C30U
# DNA 1: CAATCTGAATTCCGGTCTCCC
# DNA 2: TGGTGGCTACGACGGGATT
# B13: AGUAUUG (DNA:RNA)
# RNA: B1 RNA with U26G, A27U, C29U, C30U, C31G
# DNA 1: CAATCTGAATTCCGGTCTCCC
# DNA 2: TGGTGGCTACGACGGGATT
# B14: GCGUCGG (DNA:RNA)
# RNA: B1 RNA with A25G, U26C, A27G, A28U, C30G, C31G
# DNA 1: CAATCTGAATTCCGGTCTCCC
# DNA 2: TGGTGGCTACGACGGGATT
# B15: CGGCUAU (DNA:RNA)
# RNA: GGGAGACCGGAAUUCAGAUUGUCCCGGCUAUUUAAAUCCCGUCGUAGCCACCA
# DNA 1: CAATCTGAATTCCGGTCTCCC
# DNA 2: TGGTGGCTACGACGGGATT
# B16: AAACACU (DNA:RNA)
# RNA: B1 RNA with U26A, A28C, C29A, C31U
# DNA 1: CAATCTGAATTCCGGTCTCCC
# DNA 2: TGGTGGCTACGACGGGATT
# B17: GCGCAGU (DNA:RNA)
# RNA: B15 RNA with C25G, G26C, U29A, A30G
# DNA 1: CAATCTGAATTCCGGTCTCCC
# DNA 2: TGGTGGCTACGACGGGATT
# B18: GUUGUGG (DNA:RNA)
# RNA: B1 RNA with A25G, A27U, A28G, C29U, C30G, C31G
# DNA 1: CAATCTGAATTCCGGTCTCCC
# DNA 2: TGGTGGCTACGACGGGATT
# B19: UGGAACG (DNA:RNA)
# RNA: B1 RNA with A25U, U26G, A27G, C29A, C31G
# DNA 1: CAATCTGAATTCCGGTCTCCC
# DNA 2: TGGTGGCTACGACGGGATT
# B20: GGAACGU (DNA:RNA)
# RNA: B1 RNA with A25G, U26G, C30G, C31U
# DNA 1: CAATCTGAATTCCGGTCTCCC
# DNA 2: TGGTGGCTACGACGGGATT
# B21: GUGAACG (DNA:RNA)
# RNA: B1 RNA with A25G, A27G, C29A, C31G
# DNA 1: CAATCTGAATTCCGGTCTCCC
# DNA 2: TGGTGGCTACGACGGGATT
# B22: GUUAACG (DNA:RNA)
# RNA: B1 RNA with A25G, A27U, C29A, C31G
# DNA 1: CAATCTGAATTCCGGTCTCCC
# DNA 2: TGGTGGCTACGACGGGATT
# B23: CCGAACG (DNA:RNA)
# RNA: B1 RNA with A25C, U26C, A27G, C29A, C31G
# DNA 1: CAATCTGAATTCCGGTCTCCC
# DNA 2: TGGTGGCTACGACGGGATT
# B24: UGGACCG (DNA:RNA)
# RNA: B1 RNA with A25U, U26G, A27G, C31G
# DNA 1: CAATCTGAATTCCGGTCTCCC
# DNA 2: TGGTGGCTACGACGGGATT
# B25: GAGAACG (DNA:RNA)
# RNA: B1 RNA with A25G, U26A, A27G, C29A, C31G
# DNA 1: CAATCTGAATTCCGGTCTCCC
# DNA 2: TGGTGGCTACGACGGGATT
# B26: GGGAACG (DNA:RNA)
# RNA: B1 RNA with A25G, U26G, A27G, C29A, C31G
# DNA 1: CAATCTGAATTCCGGTCTCCC
# DNA 2: TGGTGGCTACGACGGGATT
# B27: CGGAACG (DNA:RNA)
# RNA: B15 RNA with C28A, U29A, A30C, U31G
# DNA 1: CAATCTGAATTCCGGTCTCCC
# DNA 2: TGGTGGCTACGACGGGATT
# B28: AUUCACC (DNA:RNA)
# RNA: B1 RNA with A27U, A28C, C29A
# DNA 1: CAATCTGAATTCCGGTCTCCC
# DNA 2: TGGTGGCTACGACGGGATT
# B29: GAGUUGU (DNA:RNA)
# RNA: B15 RNA with C25G, G26A, C28U, A30G
# DNA 1: CAATCTGAATTCCGGTCTCCC
# DNA 2: TGGTGGCTACGACGGGATT
# B30: CAACGAU (DNA:RNA)
# RNA: B15 RNA with G26A, G27A, U29G
# DNA 1: CAATCTGAATTCCGGTCTCCC
# DNA 2: TGGTGGCTACGACGGGATT
# B31: AACCAAC (DNA:RNA)
# RNA: B1 RNA with U26A, A27C, A28C, C29A, C30A
# DNA 1: CAATCTGAATTCCGGTCTCCC
# DNA 2: TGGTGGCTACGACGGGATT
# Target: T1, RBFOX1 RRM
# Experiment: EMSA; HiTS-Eq, 1 nM pool, 10 min; buffer printed only for the single-RNA assays: 10 mM Tris pH 7.5, 150 mM NaCl, 3.4 mM EDTA, 0.001% NP-40, 30 C
# Settings: tags: His6 N-terminal (pET28a); label: 5' 32P
# In short: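 Purified wild-type or mutant RbFox RRM at increasing concentrations was equilibrated with 1 nM of 5′-radiolabelled RNA carrying 7 randomized nucleotides for 10 min in 50 µL. Unbound RNA was separated by 8% native PAGE and sequenced. Relative association constants came from read-count changes of each RNA species compared with the control reaction, normalised to the cognate motif.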
row,Binder,binding signal
1,B1,0.00143 KA relative to UGCAUGU
2,B2,0.0174 KA relative to UGCAUGU
3,B3,0.00539 KA relative to UGCAUGU
4,B4,0.000872 KA relative to UGCAUGU
5,B5,0.00203 KA relative to UGCAUGU
6,B6,0.007 KA relative to UGCAUGU
7,B7,0.044 KA relative to UGCAUGU
8,B8,0.0273 KA relative to UGCAUGU
9,B9,0.0333 KA relative to UGCAUGU
10,B10,0.0229 KA relative to UGCAUGU
11,B11,0.0283 KA relative to UGCAUGU
12,B12,0.018 KA relative to UGCAUGU
13,B13,0.0121 KA relative to UGCAUGU
14,B14,0.0208 KA relative to UGCAUGU
15,B15,0.0107 KA relative to UGCAUGU
16,B16,0.00096 KA relative to UGCAUGU

row,Binder,binding signal
1,B17,0.0136 KA relative to UGCAUGU
2,B18,0.0184 KA relative to UGCAUGU
3,B19,0.0367 KA relative to UGCAUGU
4,B20,0.0248 KA relative to UGCAUGU
5,B21,0.0163 KA relative to UGCAUGU
6,B22,0.0101 KA relative to UGCAUGU
7,B23,0.0118 KA relative to UGCAUGU
8,B24,0.0269 KA relative to UGCAUGU
9,B25,0.0165 KA relative to UGCAUGU
10,B26,0.0367 KA relative to UGCAUGU
11,B27,0.0344 KA relative to UGCAUGU
12,B28,0.00129 KA relative to UGCAUGU
13,B29,0.0179 KA relative to UGCAUGU
14,B30,0.00177 KA relative to UGCAUGU
15,B31,0.000641 KA relative to UGCAUGU
